# PubChem BioAssay AID504467 (National Center for Advancing Translational Sciences (NCATS), 2011)
# The whole screen tested about 330,000 compounds, of which about 7,700 (2.3%) were called active. Inconclusive results (about 26%) are left out. Only a selection was taken, and actives are over-represented in it overall. Values without a mark were called inactive. Calls follow the shape of the dose curve; as a rule, active = well fitted inhibition curve with a large enough effect; inconclusive = small, poorly fitted or top-dose-only effect, or effect the other way; inactive = flat fitted curve, though single readings scatter.
# Experiment: qHTS screen for small molecules that inhibit ELG1-dependent DNA repair in human embryonic kidney (HEK293T) cells expressing luciferase-tagged ELG1; also: nearly all actives have a fitted effect of over 55% in size
# Conditions: HEK293T ELG1-luciferase reporter, luminescence, 16 h, DNA damage induced by 5-fluorouridine; series mostly up to 46.1 µM; activity change, negative = inhibition: at the top concentration
# Description: NIH Molecular Libraries Probe Production Network [MLPCN] NIH Chemical Genomics Center [NCGC] MLPCN Grant: 1 R03 MH092164-01 Assay Provider: Kyungjae Myung, NHGRI, NIH Keywords: MLPCN, qHTS, NCGC, genotoxicity, cancer Assay Overview: Cancer cells divide rapidly compared to normal cells in the body. During cell division, cancer cells need to duplicate their genome by DNA replication. The failure of genome duplication leads to cancer cells' death. Therefore, inhibitors of DNA replication could specifically kill cancer cells. Based on this concept, many chemotherapeutic agents were developed and have been used to treat cancer patients. However, there are a limited number of agents available in the clinical setting, and some of those that do exist have low efficacy and severe side effects. Therefore, if we can find the compounds that effectively block DNA replication either by directly damaging DNA or by inhibiting other cellular mechanisms, the options for cancer treatment will be broadened. With this in mind, we developed a quantitative high-throughput ELG1-luciferase reporter gene assay. Small molecules that specifically block ELG1 function in response to DNA damage can be identified by monitoring the suppression of luciferase activity. Since ELG1 defines a pathway for repairing DNA damage, agents blocking ELG1 function can be used to sensitize cancer cells to chemotherapeutic agents whose mechanism of action involves the induction of DNA damage.
# Assay Protocol Summary: For genotoxicity screening, 2,000 cells in 4 uL/well were dispensed into white, solid-bottom 1536-well plates using a solenoid-based dispenser. Following transfer of 1 uL 5-Fluorouridine and 23 nL compound or DMSO vehicle by a pin tool, the plates were incubated 16 hr at 37 °C and 5% CO2. 5 ul ONE-Glo (Promega) was then added to each plate and following a 30 min incubation at room temperature, luciferase activity was quantified on a ViewLux CCD-based plate reader.
# % is scaled to controls: 0 for no effect and ±100 for the full control effect; potency is read from the fitted curve at half-maximal effect.
Structure (SMILES),"activity change, negative = inhibition [%]",Potency
O=C(c1ccccc1)c1ccc(OCC(O)CN2CCCC2)cc1 (centres undefined),-15,–
COc1ccc2oc(=O)cc(CN3CCOCC3)c2c1,0,–
O=C(Nc1ccc(Br)cn1)C1CCN(S(=O)(=O)c2cccs2)CC1,–,5.8 µM (active)
CCc1cccc(NC(=O)CCC(=O)O)c1,4.12,–
COc1ccc(C(C)=O)cc1COc1ccc(Cl)c(C)c1,-6.19,–
CN(C(=O)CN1C(=O)/C(=C/c2ccc(Cl)cc2)SC1=S)C1CCS(=O)(=O)C1 (centres undefined),5.67,–
O=C1c2ccccc2[C@@H]2C[C@@H](O)[C@H](Nc3ccccc3Cl)CCN12,-12.1,–
CCOc1ccc(NC(=O)CSc2nc3c(c(=O)n2-c2ccccc2OC)SCC3)cc1,-1.1,–
O=C(Nc1cccc(Cl)c1N1CCOCC1)c1cccnc1,-3.8,–
Cc1nc2ccccc2c2oc(C(=O)NCC3CCCO3)cc12 (centres undefined),–,20.6 µM (active)
CC(=O)c1ccc(N2CCN(C(=O)CCc3ccccc3)CC2)cc1,6.73,–
O=C(Nc1ccncc1)c1c(F)cccc1F,–,6.51 µM (active)
CC(Oc1ccc(Br)cc1)C(=O)NCC(c1ccco1)N1CCCCC1 (centres undefined),-0.374,–
CC(/C=C/c1ccccc1)=N\NC(=O)C1CC1(C)c1ccccc1 (centres undefined),–,23.1 µM (active)
Cc1ccc(-c2nc(-c3cccnc3)sc2CC(=O)Nc2ccc(C)c(Cl)c2)cc1,–,16.4 µM (active)
COc1cccc(CN(C)CC(O)COC(c2ccccc2)c2ccccc2C)c1 (centres undefined),-14,–
COc1ccc(CNc2ncnc3ccccc23)cc1,–,2.59 µM (active)
COCCn1c(SCC(=O)Nc2cc(OC)ccc2OC)nc2c(c1=O)SC(C)C2 (centres undefined),-7.11,–
Cc1cc(C)c(NC(=O)CS(=O)CC(=O)Nc2cccnc2)c(C)c1 (centres undefined),-1.59,–
Cc1cc(C)c(OCC(=O)N(Cc2cccs2)C2CCS(=O)(=O)C2)c(C)c1 (centres undefined),-4.24,–
O=C(COC(=O)c1ccccn1)NNC(=O)c1ccc(Br)cc1,14.1,–
O=C(CN1C(=O)NC2(CCCC2)C1=O)Nc1cc(C(F)(F)F)ccc1N1CCOCC1,0.372,–
COc1ccc(C2=NS(=O)(=O)N(C)C(C(=O)NC(C)c3ccccc3)=C2)cc1 (centres undefined),-10.1,–
Cc1cc(NCc2cccnc2)no1,-0.988,–
Cc1nc2ccccc2c(C)c1C(=O)c1ccc(F)cc1,–,14.6 µM (active)

Structure (SMILES),"activity change, negative = inhibition [%]",Potency
COc1cc2ccccc2cc1C(=O)Nc1ccc(N2CCOCC2)cc1,0.106,–
O=C(COC(=O)c1cccc(Cl)c1)NC(=O)NCc1ccccc1,17.8,–
CC(Sc1nn(-c2ccc(Cl)cc2)c(=S)s1)C(=O)NCC1CCCO1 (centres undefined),-2.87,–
CCS(=O)(=O)N1CCC(N2CCN(c3ccccc3)CC2)CC1,1.12,–
O=C(Nc1cc(C(F)(F)F)ccc1Cl)c1cc(C2CC2)on1,2.26,–
O=C(Nc1ccc(S(=O)(=O)NCC2CCCO2)cc1)c1ccc(F)cc1 (centres undefined),-17.1,–
Nc1c(Cl)cc(-c2csc(N3CCCC3c3nc4cc(Cl)c(Cl)cc4n3CCOCCO)n2)cc1Cl (centres undefined),-9.47,–
Cc1ccc(S(=O)(=O)NCc2ccc(C(=O)NC3CCC(C)CC3)cc2)cc1 (centres undefined),0.703,–
CCNC(=S)N1CCN(c2ncccn2)CC1,-1.72,–
CCC1(C)NC(=O)N(CC(=O)N2CCN(c3cccc(Cl)c3)CC2)C1=O (centres undefined),-7.61,–
COc1ccccc1Oc1nc(-c2cccnc2)nc2ccccc12,6.54,–
CCCC(=O)N1CCN(c2nnc(-c3ccc(C)cc3)c3ccccc23)CC1,19.1,–
Cc1cc(C)c(-c2csc(NC(=O)CCCc3nc4ccccc4c(=O)[nH]3)n2)c(C)c1,–,5.17 µM (active)
Cc1cc2oc(=O)cc(CN3CCN(Cc4ccccc4)CC3)c2cc1C,-0.0674,–
N#CC1=C(SCc2ccccc2)NC(=O)C(C#N)C12CCCC2 (centres undefined),–,14.6 µM (active)
O=C(COC(=O)c1cc[n+]([O-])cc1)Nc1ccc(Cl)c(C(F)(F)F)c1,-11.3,–
CC(C)(C)OC(=O)Nc1ccc([C@@H](NC(=O)OC(C)(C)C)C(=O)OC(C)(C)C)cc1,6.05,–
C=CC[C@@H](CC(=O)NCCO)C(=O)N[C@H](C)COC(=O)[C@@H](CC=C)CC(=O)OC(C)(C)C,9.21,–
Cc1cccc(NC(=O)CSc2nc3[nH]ncc3c(=O)[nH]2)c1,13,–
Cc1cc(C)cc(NC(=O)C(c2ccccc2)N2CCN(CC(=O)N3CCCC3)CC2)c1 (centres undefined),0.225,–
CCOc1ccc(NC(=O)CCC(=O)N/N=C/c2ccc([N+](=O)[O-])s2)cc1,-21.4,–
CC(Oc1ccc(F)cc1)C(=O)N1CCN(c2ncccn2)CC1 (centres undefined),-3.2,–
O=C(N/N=C/C=C/c1ccccc1)C1CC1(c1ccccc1)c1ccccc1 (centres undefined),3.5,–
Cc1ccc(Oc2nc(-c3ccccn3)nc3ccccc23)cc1,–,18.3 µM (active)
